PubChem BioAssay AID2284205 (EPA ToxCast)
The source made the active and inactive calls. Rule for the calls: active = hit-call score of the fitted dose curve at least 0.9, where 1 is the maximum; inactive = score below 0.9.

Each compound was assayed against Peroxisome proliferator-activated receptor gamma (Homo sapiens) (UniProt P37231) (assay: ERF_TW_NR_hPPARG: Eurofins (ERF) Nuclear Receptor (NR) Radioligand Binding LeadHunter Assay for human Peroxisome Proliferator-activated Receptor gamma (PPARg) Agonism, conducted at Taiwan lab site).
Protocol: ERF_TW_NR_hPPARG is a biochemical, single-readout assay that uses extracted gene-proteins in a cell-free assay. Measurements were taken 24 hour after chemical dosing in a 96-well plate. See PPARgamma Human NHR Binding (Agonist Radioligand) Assay, Panlabs.ERF_TW_NR_hPPARG is an assay component calculated from the ERF_TW_NR_hPPARG assay. It is designed to measure radioligand binding using a type of binding reporter as detected by scintillation counting with radiometry technology.Data from the assay component ERF_TW_NR_hPPARG was analyzed at the assay endpoint, ERF_TW_NR_hPPARG, in the positive analysis fitting direction relative to DMSO as the negative control and baseline of activity. Using a type of binding receptor, gain-of-signal activity can be used to understand changes in binding receptor as they relate to gene PPARG.To generalize the intended target to other relatable targets, this assay endpoint is annotated to the nuclear receptor intended target family, where the subfamily is non-steroidal.
Human recombinant PPARgamma-LBD expressed in insect cells are used in modified Tris-HCl buffer pH 7.2. A 0.03 ug aliquot is incubated with 5 nM [3H]Rosiglitazone and 1 ug anti-GST antibody for 24 hours at 4C. Non-specific binding is estimated in the presence of 10 uM rosiglitazone. Receptors are counted to determine [3H]Rosiglitazone specifically bound. Compounds are screened at 10 uM.Test Sample Requirements: Minimum for 1) Screen: 25 ul of 10 mM stock -OR- 1 mg (pre-weighed). 2) Dose Response: 60 ul of 10 mM stock -OR- 1 mg (pre-weighed).

Peroxisome proliferator-activated receptor gamma (Homo sapiens), sequence (P37231 whole entry, looked up): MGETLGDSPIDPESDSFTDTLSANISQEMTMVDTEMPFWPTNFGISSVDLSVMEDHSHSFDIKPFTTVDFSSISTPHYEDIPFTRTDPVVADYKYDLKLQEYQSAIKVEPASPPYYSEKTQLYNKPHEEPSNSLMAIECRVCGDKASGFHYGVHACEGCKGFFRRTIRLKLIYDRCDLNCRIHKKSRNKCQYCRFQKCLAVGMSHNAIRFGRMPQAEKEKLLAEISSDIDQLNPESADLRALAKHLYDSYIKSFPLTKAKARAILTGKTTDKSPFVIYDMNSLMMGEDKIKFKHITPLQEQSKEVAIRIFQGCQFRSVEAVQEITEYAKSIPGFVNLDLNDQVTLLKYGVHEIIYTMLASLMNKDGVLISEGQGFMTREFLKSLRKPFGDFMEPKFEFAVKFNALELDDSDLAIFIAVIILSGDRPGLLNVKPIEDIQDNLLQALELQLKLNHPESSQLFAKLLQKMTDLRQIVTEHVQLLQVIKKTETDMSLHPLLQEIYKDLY

SMILES	AC50
O=C(O)C(F)(F)C(F)(F)C(F)(F)C(F)(F)C(F)(F)C(F)(F)C(F)(F)C(F)(F)Cl	13.4 µM (active)
O=C(CC(=O)C(F)(F)C(F)(F)C(F)(F)F)c1cccs1	7.47 µM (active)
O=S(=O)(O)C(F)(F)C(F)(F)C(F)(F)C(F)(F)C(F)(F)C(F)(F)C(F)(F)F	31.7 µM (active)
